Among the data in PubChem BioAssay (NCATS) are Potency values, retold here.

Results filed as inconclusive are left out. Active and inactive are the calls of the source. The call rests on the fitted dose curve; in most records, active means well fitted curve in the direction sought with a large enough effect; inconclusive means small, poorly fitted or top-dose-only effect, or another doubt; inactive means no such curve, though single readings can be large; an effect the other way counts as inactive or inconclusive.

Test [1] is described as follows: qHTS of pediatric cancer cell lines to identify multiple opportunities for drug repurposing: Primary screen for TC32 cells (AID 1347089). Further: nearly all actives have a fitted effect of over 60% in size. The gist of the method:
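Measured quantity: luminescence from CellTiter-Glo, reflecting metabolically active TC32 cells following 48 h of compound. Curves came straight from multi-point titrations, with 8 or 11 points in primary and 11 in confirmatory screening.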

A short description of test [2]: qHTS of pediatric cancer cell lines to identify multiple opportunities for drug repurposing: Primary screen for DAOY cells (AID 1347090). Further: nearly all actives have a fitted effect of over 55% in size. The gist of the method:
(§1)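 Cell viability, CellTiter-Glo luminescence; 500-1,000 cells/well, 8- or 11-point titration, 48 h compound exposure at 37 degrees C, 5% CO2. Controls: DMSO neutral, bortezomib 2.3 µM final as positive.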
In general terms: Quantitative high-throughput screening tests each substance at several concentrations.

Test [3] can be described thus: qHTS of pediatric cancer cell lines to identify multiple opportunities for drug repurposing: Primary screen for NB-EBc1 cells (AID 1347095). The gist of the method: (§2)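 Quantitative HTS format: each compound titrated (MIPE 11 points from 0.78 nM, NPC 8 points from 0.59 nM) onto cells plated 5 hours earlier. After 48 h at 37 degrees C, CellTiter-Glo luminescence was recorded.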

A short description of test [4]: qHTS of pediatric cancer cell lines to identify multiple opportunities for drug repurposing: Primary screen for U-2 OS cells (AID 1347096). Further: nearly all actives have a fitted effect of over 50% in size. The gist of the method: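 Cells (500-1,000/well) rested 5 h, then received compounds for 48 h; metabolically active cells were measured by CellTiter-Glo luminescence. Final concentrations spanned up to 46 µM (MIPE, 11-point) or 0.59 nM-46 µM (NPC, 8-point) in primary screens, 11-point in follow-ups.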

The nature of test [5]: qHTS of pediatric cancer cell lines to identify multiple opportunities for drug repurposing: Primary screen for SK-N-MC cells (AID 1347093). The gist of the method: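 Metabolically active cells were quantified by ATP-dependent luminescence (CellTiter-Glo, 15 min at room temperature) following 48 h treatment. Cells had been plated at 500-1,000 per well and settled for 5 h beforehand.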

A short description of test [6]: qHTS of pediatric cancer cell lines to identify multiple opportunities for drug repurposing: Primary screen for SJ-GBM2 cells (AID 1347091). The gist of the method:
as §1

Test [7] is described as follows: qHTS of pediatric cancer cell lines to identify multiple opportunities for drug repurposing: Primary screen for A673 cells (AID 1347092). Further: nearly all actives have a fitted effect of over 45% in size. The gist of the method:
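Cells are plated, rested 5 h, dosed by pintool, incubated 48 h, then lysed with CellTiter-Glo and read by luminescence. DMSO is the neutral control; bortezomib at 2.3 uM final is the positive control.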

The nature of test [8]: qHTS of pediatric cancer cell lines to identify multiple opportunities for drug repurposing: Primary screen for BT-37 cells (AID 1347094). The gist of the method:
as §2
Potency means the concentration at half of the fitted maximal effect.

Take `O=C(C=Cc1cccnc1)NCCCCC1CCN(C(=O)c2ccccc2)CC1`: the Potency was 0.0047 µM (active) in test [1], 0.0118 µM (active) in test [3] and 0.118 µM (active) in test [4]. In addition, the Potency entry in test [2] was “inactive”.
With `CCCn1c(=O)c2[nH]c(-c3cnn(Cc4cccc(C(F)(F)F)c4)c3)nc2n(CC)c1=O`, the Potency result in test [1], in test [2] and in test [4] was “inactive” in each case.
For the molecule `COc1ccc(-n2nc(C(N)=O)c3c2C(=O)N(c2ccc(N4CCCCC4=O)cc2)CC3)cc1`, the Potency result in test [1], in test [2], in test [5], in test [3] and in test [4] was “inactive” each time.
As for `O=C(Nc1ncc(-c2cc(C(F)F)nn2-c2c(Cl)cccc2Cl)s1)C1CC1`, the Potency was 1.31 µM (active) in test [1]; 0.332 µM (active) in test [6]; 0.296 µM (active) in test [7]; 0.296 µM (active) in test [5]; 0.863 µM (active) in test [8]; 0.296 µM (active) in test [3]. Moreover, the Potency in test [4] was 1.87 µM (active).
Turning to `CCS(=O)(=O)c1cccc(-c2cc(C(=O)NC3CCN(C)CC3)c(C)c3[nH]c4ncc(C)cc4c23)c1`, the Potency in test [1] was 0.415 µM (active); in test [2], 14.8 µM (active); in test [7], 0.743 µM (active); in test [3] it was 16.6 µM (active); in test [4], 14.8 µM (active).
For the molecule `CC[C@@H]1C(=O)N(C)c2cnc(Nc3ccc(C(=O)NC4CCN(C)CC4)cc3OC)nc2N1C1CCCC1`, the Potency in test [1] is 0.234 µM (active); in test [6] it was 0.0372 µM (active); in test [7], 0.0372 µM (active); in test [5], 0.059 µM (active); in test [8], 0.172 µM (active); in test [3], 0.148 µM (active). Moreover, the Potency in test [4] was 14.8 µM (active).
In the case of `CCCCCN(CCC12CC3CC(CC(C3)C1)C2)C(=O)NCCCc1ccncc1`, the Potency entry in test [1] and in test [4] was “inactive” in each case. In addition, the Potency in test [6] was 18.7 µM (active); in test [7], 18.7 µM (active); in test [5], 16.6 µM (active); in test [8] it was 24.3 µM (active); in test [3], 20.9 µM (active).
With `COc1cc(Nc2ncc(F)c(Nc3ccc4c(n3)N(COP(=O)(O)O)C(=O)C(C)(C)O4)n2)cc(OC)c1OC`, the Potency entry in test [1] and in test [8] was “inactive” each time. Moreover, the Potency in test [6] is 1.48 µM (active); in test [7] it was 2.96 µM (active); in test [5], 1.32 µM (active); in test [3], 0.935 µM (active); in test [4], 4.69 µM (active).
With `CCN(CC)CCNC(=O)c1ccc2nc(-c3ccccc3)c(-c3ccc(CN4CCC(n5c(=O)[nH]c6ccccc65)CC4)cc3)nc2c1`, the Potency in test [1] is 18.6 µM (active); in test [2], 23.5 µM (active); in test [5], 2.64 µM (active); in test [8], 10.9 µM (active); in test [4], 3.72 µM (active).
With `CCNC(=O)Nc1ccc2ncc(Nc3ccc(C)cc3)nc2n1`, the Potency in test [1] was 1.86 µM (active); in test [2], 0.0372 µM (active); in test [5], 0.0053 µM (active); in test [8], 24.3 µM (active); in test [3], 18.7 µM (active).
Regarding `CCC(=C(c1ccccc1)c1ccc(OCCN(C)C)cc1)c1ccccc1`, the Potency result in test [1], in test [2] and in test [4] was “inactive” in each case.
For `C[C@@H](Oc1cc(-c2cnn(C3CCNCC3)c2)cnc1N)c1c(Cl)ccc(F)c1Cl`, the Potency in test [1] was 20.8 µM (active); in test [6], 0.0743 µM (active); in test [7], 14.8 µM (active); in test [5] it was 2.35 µM (active); in test [3] it was 9.35 µM (active).
Consider `COc1ccc(CC2SC(=O)NC2=O)cc1C(=O)NCc1ccc(C(F)(F)F)cc1` (stereo not given), for which the Potency result in test [1], in test [2], in test [7], in test [8] and in test [4] was “inactive” in each case.
Take `C1Cc2[nH]nc(-c3nn[nH]n3)c2C1`: the Potency entry in test [1], in test [2], in test [7], in test [3] and in test [4] was “inactive” throughout.
In the case of `Cc1c(NC(=O)OC[C@@H]2COCCN2)cn2ncnc(Nc3ccc4c(cnn4Cc4cccc(F)c4)c3)c12`, the Potency result in test [1] was “inactive”. Also, the Potency in test [2] was 0.0743 µM (active); in test [5] it was 0.0935 µM (active).
Take `Clc1cccc(-c2nnnn2Cc2cccnc2)c1Cl`: the Potency entry in test [1], in test [2], in test [7], in test [3] and in test [4] was “inactive” throughout.
On to `CCCCN1CCC(CNC(=O)c2c3n(c4ccccc24)CCCO3)CC1`, for which the Potency result in test [1] and in test [4] was “inactive” each time. Further, the Potency was 1.87 µM (active) in test [2], 4.69 µM (active) in test [5] and 13.2 µM (active) in test [3].
In the case of `CN(C)CC(C)(C)CNc1nn2c(-c3ccccc3)nnc2cc1C1CCC1`, the Potency is 18.6 µM (active) in test [1]; 1.18 µM (active) in test [6]; 0.743 µM (active) in test [7]; 0.469 µM (active) in test [5]; 0.264 µM (active) in test [3]. Moreover, the Potency result in test [4] was “inactive”.
On to `CC(C)(O)c1cc2nc(-c3cnc(N)nc3)nc(N3CCOCC3)c2s1`, for which the Potency in test [1] was 0.466 µM (active); in test [2], 0.148 µM (active); in test [7], 0.372 µM (active); in test [3] it was 0.0935 µM (active).
Take `CC(C)Nc1cc(C(F)(F)F)cc2nc(NC(=O)c3cccnc3)nn12`: the Potency result in test [1], in test [2], in test [3] and in test [4] was “inactive” throughout. Moreover, in test [5], the Potency is 16.6 µM (active).
Consider `CC[C@H](CO)Nc1nc(NCc2ccccc2)c2ncn(C(C)C)c2n1`, for which the Potency result in test [1] and in test [4] was “inactive” in each case. Moreover, the Potency in test [2] is 23.5 µM (active); in test [7] it was 18.7 µM (active); in test [8], 27.3 µM (active).
For the molecule `CN1CCC(CNc2ccc3ncc(-c4cccc(OC(F)(F)F)c4)n3n2)CC1`, in test [1], the Potency entry is “inactive”. Moreover, the Potency is 16.6 µM (active) in test [6], 14.8 µM (active) in test [7], 4.18 µM (active) in test [5] and 18.7 µM (active) in test [3].
On to `CC(C)CC(=O)Nc1n[nH]c2c1CN(C(=O)C1CCN(C)CC1)C2(C)C`, for which the Potency in test [1] was 5.87 µM (active); in test [2], 11.8 µM (active); in test [5], 0.0526 µM (active); in test [8], 0.485 µM (active).
Regarding `COc1cc2c(Nc3ccc(NC(=O)c4ccccc4)cc3)ncnc2cc1OCCCN1CCOCC1`, the Potency is 3.7 µM (active) in test [1]; 5.26 µM (active) in test [6]; 14.8 µM (active) in test [7]; 30.6 µM (active) in test [8]; 18.7 µM (active) in test [3].
